According to PubChem BioAssay (NCATS):
Where “and” joins values, the source holds several entries; their conditions need not be identical. Equal values may be shown once. Results filed as inconclusive are left out. Entries that show only a call come without a potency. Calls of active or inactive are those of the source. The call rests on the fitted dose curve.

Assays:
[1] = Primary qHTS for inhibitors of MERS-S pseudo-typed particle cell entry (AID 1479149); further: nearly all actives have a fitted effect of over 60% in size; further: potency means the concentration at half of the fitted maximal effect
[2] = Primary qHTS for Vero E6 cytotoxicity: counterscreen for inhibitors of SARS-S pseudo-typed particle cell entry (AID 1479150)
[3] = Cytotoxicity counterscreen for inhibitors of SARS-CoV-2 cell entry (AID 1645845); further: nearly all actives have a fitted effect of over 50% in size
Procedure, shortened: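 Counterscreen run in the same HEK293-ACE2 line as the pseudotyped-particle entry assay, without particles. Viability after 48 h at 37 C was read as ATP luminescence, scaled between cell-containing and cell-free wells.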

[4] = Primary qHTS to identify inhibitors of SARS-CoV-2 cell entry (AID 1645846); conditions: activity change, negative = inhibition: at 57.1 µM (top of the series) unless noted; further: nearly all actives have a fitted effect of over 45% in size; further: potency means the concentration at half of the fitted maximal effect
Procedure, shortened: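 HEK293 cells stably expressing human ACE2, pre-treated 1 h with compound, then infected with MLV particles pseudotyped with Wuhan-Hu-1 spike (C-terminal 19-aa truncation). Luciferase luminescence after 48 h at 37 °C, normalised to spike PP and bald PP.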

Compound | Potency [1] | Potency [2] | Potency [3] | Potency [4] | activity change, negative = inhibition [4]
CCCCS(=O)(=O)N[C@@H](Cc1ccc(OCCCCC2CCNCC2)cc1)C(=O)O | inactive | inactive | inactive | inactive | 
Cc1[nH]c(=O)c(C#N)cc1-c1ccncc1 | inactive | inactive | inactive | inactive | 
CC(c1cc2ccccc2s1)N(O)C(N)=O (stereo unspecified) | inactive | inactive | inactive |  | 4.54% and -93%
Cc1cn[nH]c1 | inactive | inactive | inactive |  | 4.3%
O=C(O)CCCc1ccccc1 | inactive | inactive | inactive | inactive | 
COC(=O)C(c1ccccc1Cl)N1CCc2sccc2C1 (stereo unspecified) | inactive | inactive | inactive | inactive | 
CN(C)[C@@H]1C(=O)C(C(N)=O)=C(O)[C@@]2(O)C(=O)C3=C(O)c4c(O)ccc(Cl)c4[C@@H](O)[C@H]3C[C@@H]12 | inactive | inactive | inactive | inactive | 
CCCN(CCC)CCc1cccc2c1CC(=O)N2 | inactive | inactive | inactive | inactive | 
CCCCOCCOCCOCc1cc2c(cc1CCC)OCO2 | inactive | inactive | inactive |  | -2.81%
Cc1cnc(C(=O)NCCc2ccc(S(=O)(=O)NC(=O)NC3CCCCC3)cc2)cn1 | inactive | inactive | inactive |  | 3.67%
NC(=Nc1ccccc1)Nc1ccccc1 | inactive | inactive | inactive |  | 1.43%
Oc1cn2c(n1)Nc1ccc(Cl)c(Cl)c1C2 | inactive | inactive | inactive | inactive | 
CC(C)(C(=O)O)c1ccc(C(O)CCCN2CCC(C(O)(c3ccccc3)c3ccccc3)CC2)cc1 (stereo unspecified) | inactive | inactive | inactive | inactive | 
Cc1cn([C@H]2C=C[C@@H](CO)O2)c(=O)[nH]c1=O | inactive | inactive | inactive |  | -21.1%
Nc1nc(N)c2nc(-c3ccccc3)c(N)nc2n1 | inactive | inactive | inactive | inactive | 
CN(N=O)C(=O)N[C@@H]1[C@@H](O)[C@H](O)[C@@H](CO)O[C@@H]1O | inactive | inactive | inactive |  | -3.87% and -2.3%
COc1ccc([C@@H]2Sc3ccccc3N(CCN(C)C)C(=O)[C@@H]2OC(C)=O)cc1 | inactive | inactive | inactive |  | -17.1% and -9.97%

Compound | Potency [1] | Potency [2] | Potency [3] | Potency [4] | activity change, negative = inhibition [4]
CCC(C)n1ncn(-c2ccc(N3CCN(c4ccc(OC[C@H]5CO[C@](Cn6cncn6)(c6ccc(Cl)cc6Cl)O5)cc4)CC3)cc2)c1=O (stereo partly specified) | 2.51 µM (active) | inactive | inactive |  | -4.73% [at 27.1 µM]
CC(C)NC[C@@H](O)COc1ccc(CC(N)=O)cc1 | inactive | inactive | inactive |  | -29.4%
CCN(C)C(=O)Oc1cccc([C@H](C)N(C)C)c1 | inactive | inactive | inactive | inactive | 
CCCCCOC(=O)Nc1nc(=O)n([C@@H]2O[C@H](C)[C@@H](O)[C@H]2O)cc1F | inactive | inactive | inactive | inactive | 
Cc1ccc(C(=O)c2cc(O)c(O)c([N+](=O)[O-])c2)cc1 | inactive | inactive | inactive |  | -19.3%
CNCCc1ccccn1 | inactive | inactive | inactive | inactive | 
Cc1ccccc1C(=O)Nc1ccc(C(=O)N2CCCC(O)c3cc(Cl)ccc32)c(C)c1 (stereo unspecified) | inactive | inactive | inactive |  | -8.91%
Cc1ccc2c(n1)Oc1ccc(C(C)C(=O)OCC(=O)N(C)C)cc1C2 (stereo unspecified) | inactive | inactive | inactive | inactive | 
Cc1ccsc1C(=CCCN1CCC[C@@H](C(=O)O)C1)c1sccc1C | inactive | inactive | inactive |  | -13.3%
c1cnc2cc3c(cc2n1)C1CNCC3C1 | inactive | inactive | inactive |  | -6.05% and -6%
COc1cc(NC(C)CCCN)c2ncccc2c1 (stereo unspecified) | inactive | inactive | inactive |  | 2.06%
CCOc1ccc2ccccc2c1C(=O)N[C@@H]1C(=O)N2[C@@H]1SC(C)(C)[C@@H]2C(=O)O | inactive | inactive | inactive | inactive | 
CN(C/C=C/C#CC(C)(C)C)Cc1cccc2ccccc12 | inactive | inactive | inactive |  | -3.95%
CC(C)(C)NC(=O)[C@H]1CC[C@H]2[C@@H]3CC[C@H]4NC(=O)C=C[C@]4(C)[C@H]3CC[C@]12C | inactive | inactive | inactive | inactive | 
Nc1nc2c(ncn2COCCO)c(=O)[nH]1 | inactive | inactive | inactive | inactive | 
O=c1[nH]cc(F)c(=O)[nH]1 | 8.91 µM (active) | inactive | inactive | 11.2 µM (active) and 14.1 µM (active) | 
CC(C)NCC(O)COc1ccc(CCOCC2CC2)cc1 (stereo unspecified) | inactive | inactive | inactive |  | -14.6% and -1.57%
